Bioassay records as filed in PubChem BioAssay.
A selection: hits, their analogues and other compounds. The true share with any hit is near 27%.
CYP2C9 inhib = blockers of cytochrome P450 2C9 activity – biochemical, luminescence, ADME assay, primary screen | CYP2C9 Supersomes, luciferin-H conversion | inhibition, % at 5 µM | AID 777, 2007 | 96,000 compounds, 20% hits | P11712;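 active means blocking of liver enzyme CYP2C9 beyond about 50% at 5 µM, limit read from the data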
CYP2C19 inhib = blockers of cytochrome P450 2C19 activity – biochemical, luminescence, ADME assay, primary screen | inhibition, % at 5 µM | 96,000 compounds, 21% hits | AID 778, 2007 | CYP2C19 Supersomes, luciferin-H EGE luminescence, 30 min | P33261;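 active means CYP2C19 inhibition above a set limit at 5 µM in the primary screen, cut at about 50% in these data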;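 further: plate controls were negative control wells for no effect and 2.5 mM tranylcypromine positive control for full effect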
Target sequence (P33261 whole entry, looked up): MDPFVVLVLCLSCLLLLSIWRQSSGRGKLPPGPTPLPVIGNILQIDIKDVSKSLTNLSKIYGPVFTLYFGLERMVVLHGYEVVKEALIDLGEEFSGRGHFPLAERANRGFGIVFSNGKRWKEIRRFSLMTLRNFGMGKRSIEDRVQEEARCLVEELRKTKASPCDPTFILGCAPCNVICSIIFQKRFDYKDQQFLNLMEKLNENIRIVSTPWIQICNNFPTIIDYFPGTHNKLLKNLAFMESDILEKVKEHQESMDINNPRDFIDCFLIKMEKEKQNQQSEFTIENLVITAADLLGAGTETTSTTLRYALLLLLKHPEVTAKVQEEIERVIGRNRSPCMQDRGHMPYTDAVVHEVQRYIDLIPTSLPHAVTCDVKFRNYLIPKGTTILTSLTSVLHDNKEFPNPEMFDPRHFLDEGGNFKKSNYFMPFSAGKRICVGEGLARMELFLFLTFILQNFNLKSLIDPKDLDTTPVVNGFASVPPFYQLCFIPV
CYP2C9 act = human CYP2C9 activators, primary screen, biochemical, luminescence; recombinant CYP2C9, luciferin-H conversion; hits give high values; factor 1 = untreated enzyme, 0 = blocked; activation factor at 5 µM; 96,000 compounds, 1.4% hits;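 active means activation factor of 2 or more for CYP2C9 at a 5 µM dose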;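 further: 0 = sulfaphenazole-blocked wells and 1 = vehicle-only wells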
CYP2C19 activ = human CYP2C19 activators, primary screen, biochemical, luminescence; Cytochrome P450 2C19 (Homo sapiens), P33261; AID 1025, 2008; recombinant CYP2C19, luciferin-H EGE luminescence; hits give high values; 0 = fully inhibited enzyme, 1 = untreated enzyme; activation factor at 5 µM; 96,000 tested, under 10 active;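 active means activation factor of at least 2 at 5 µM in the primary screen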;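 further: 0 = wells with 2.5 mM tranylcypromine and 1 = vehicle-only wells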
Cav3 T inh = Cav3.2 calcium influx blockers – cell-based, Fluo-4 calcium fluorescence, FDSS, MLSMR library, primary screen; Cav3.2-expressing cells; hits give low values; B-score at 10 µM; 100,000 compounds, 4% hits;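 active means single-dose well whose peak fluorescence ratio is a statistical outlier from its plate by either plate-standardised score or position-corrected B-score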
Numbers without * were called inactive; / = not tested or not shown.

SMILES | CYP2C9 inhib | CYP2C19 inhib | CYP2C9 act | CYP2C19 activ | Cav3 T inh
COc1ccc(OC)c(C(c2nnnn2C2CCCC2)N2CCN(c3ccccc3)CC2)c1 (stereo not given) | 82* | 90* | 0.2 | 0.1 | /
Cc1ccc(C(=O)OCC(=O)Nc2sccc2C(N)=O)cc1NC(=O)c1ccco1 | 94* | 19 | 0.1 | 0.8 | -0.17
C=C(C)COc1ccc(-c2[nH]ncc2Oc2cccc(OC)c2)c(O)c1 | 100* | 93* | 0 | 0.1 | -0.44
Cc1cccc(NC(=O)Nc2cccc(C#N)c2)n1 | -6 | -3 | 1.1 | 1 | -4.2*
O=C(NCCc1ccccc1)C1CCCN(S(=O)(=O)c2cnc[nH]2)C1 (stereo not given) | 59* | 85* | 0.4 | 0.2 | 0.71
CC1=CC(C)(C)n2c(O)c(C3=NC(=S)NC3=O)c3cc(OC(=O)c4cccc5ccccc45)cc1c32 | -3 | -10 | 1 | 1.1 | /
COc1ccc(N(CC(=O)N2CCc3ccccc3C2)S(C)(=O)=O)cc1OC | -6 | 16 | 1.1 | 0.8 | 1.2
Cc1cccc(C)c1NC(=O)C1CCCCN1C (stereo not given) | / | / | / | / | 0.85
CCOc1nc2ccccc2nc1C | -4 | -8 | 1 | 1.1 | -0.31
Cc1ccnc(SCC(=O)n2c3c(c4ccccc42)CC(C)CC3)n1 (stereo not given) | 11 | 24 | 0.9 | 0.8 | -0.48
c1csc(CCNc2ncnc3sc4c(c23)CCC4)c1 | 46 | 94* | 0.5 | 0.1 | /
CCCCS(=O)CC(O)COCC (stereo not given) | -6 | -14 | 1.1 | 1.1 | 0.36
Cc1cccc(Cn2c(N3CCc4ccccc4C3)nc3c2c(=O)[nH]c(=O)n3C)c1 | 32 | 14 | 0.7 | 0.9 | 0.23
Cc1cc2ncn(C3CC(=O)N(Cc4ccc(N5CCCC5=O)cc4)C3=O)c2cc1C (stereo not given) | 37 | 30 | 0.6 | 0.7 | 0.99
CCCOc1cccc(-c2cc(C(=O)NNC(=S)NCC)c3ccccc3n2)c1 | 70* | 22 | 0.3 | 0.8 | /
O=C(O)C1CC=CCC1C(=O)Nc1cccc(C(=O)N2CCCCC2)c1 (stereo not given) | -27 | -20 | 1.3 | 1.2 | 1
Cc1cccc(N2CCN(C(=O)c3c(C)nn(Cc4ccccc4Cl)c3C)CC2)c1C | 34 | 2 | 0.7 | 1 | -5.5*
CCCCC1(Cc2cccc([N+](=O)[O-])c2)C(=O)N(c2ccccc2)N(c2ccccc2)C1=O | 80* | 80* | 0.2 | 0.2 | -2.3
CCOC(=O)C1=C(C)NC(=O)NC1c1ccc2c(c1)OCCO2 (stereo not given) | 22 | 25 | 0.8 | 0.8 | 1.1
COc1cc(NC(=S)NN2CCN(C)CC2)cc(OC)c1 | 10 | 3 | 0.9 | 1 | 0.0054
CCc1ccc(C(=O)CSc2n[nH]c(C)n2)cc1 | 35 | 89* | 0.6 | 0.1 | 0.14
CCOc1ccc(=O)n(-c2ccccc2)n1 | / | / | / | / | 0.26
CC(Sc1ccccn1)C(=O)Nc1ccccc1 (stereo not given) | 36 | 81* | 0.6 | 0.2 | -0.37
CN(CC(=O)N1CCCCC1)S(=O)(=O)c1cccc2cccnc12 | -105 | 3 | 2.1* | 1 | 0.95
CCOCCCNC(=O)C(c1ccc(Cl)cc1)N1CCC2(CC1)OCCO2 (stereo not given) | -9 | 59* | 1.1 | 0.4 | 1.7
SMILES | CYP2C9 inhib | CYP2C19 inhib | CYP2C9 act | CYP2C19 activ | Cav3 T inh
O=C(Nc1ccc2c(c1)C(=O)N(C1CCCCC1)C2=O)C1CCCO1 (stereo not given) | 72* | 44 | 0.3 | 0.6 | -1.1
O=C(NCc1cccnc1)c1ccc(S(=O)(=O)N2CCCCC2)cc1 | 47 | 61* | 0.5 | 0.4 | 1.8
CC1CCCCC1NS(=O)(=O)c1ccc(S(=O)(=O)NCc2ccncc2)cc1 (stereo not given) | 100* | 98* | 0 | 0 | 0.54
FC(F)Oc1ccc(NC(=S)NCc2ccccc2)cc1Cl | -124 | 50* | 2.2* | 0.5 | 0.029
CCCCN1C(=O)C(=O)NC[C@@H]1C(C)O (stereo not given in full) | / | / | / | / | -0.013
N[C@@H](Cc1ccc(O)cc1)c1nnc([C@H](CO)NC(=O)C2CCNCC2)o1 | / | / | / | / | -0.66
COc1ccc(NC(=O)c2cc(CC(C)C)on2)cc1OC | -31 | 24 | 1.3 | 0.8 | 0.05
O=C(NC1CCN(Cc2ccccc2)CC1)C12CC3CC(CC(C3)C1)C2 | / | / | / | / | 3.6
O=C(C(Cc1ccccc1)n1cccc1)N1CCN(c2ncccn2)CC1 (stereo not given) | 69* | 43 | 0.3 | 0.6 | -0.71
COc1ccc(-c2nnc(SCc3cc(C)ccc3C)n2N)cc1 | -16 | 62* | 1.2 | 0.4 | 0.043
CCOC(=O)N1CCN(c2ccc(Cl)c(Cl)c2)CC1 | 28 | 15 | 0.7 | 0.8 | -2
c1ccc(Cn2nnnc2C(c2cccs2)N2CCc3ccccc3C2)cc1 (stereo not given) | 70* | 92* | 0.3 | 0.1 | -3.8*
CCNC(=S)NNC(=O)c1cccnc1 | / | / | / | / | 2
Cc1cc(NC(=O)COc2cccc(C)c2C)no1 | 27 | 20 | 0.7 | 0.8 | -0.23
O=C(NCc1ccccc1)c1ccc(-c2ccc(F)cc2)o1 | 56* | 55* | 0.4 | 0.5 | -3.4
O=C(c1ccc2c(=O)n(-c3ccccc3)c(=O)[nH]c2c1)N1CCCCC1 | -5 | -9 | 1.1 | 1.1 | 0.63
CCOC(=O)C1=C(C)SC2=NS(=O)(=O)CCN21 | -2 | 40 | 1 | 0.6 | -0.13
Cn1c(SCC(=O)Nc2ccc3nc(SCC(=O)N4CCCC4)sc3c2)nnc1-c1ccccc1 | 43 | 20 | 0.6 | 0.8 | 0.19
COc1ccc(OC)c(S(=O)(=O)N2CCC(C(=O)N3CCc4ccccc4C3)CC2)c1 | -8 | 78* | 1.1 | 0.2 | -2.4
CC(C)c1nc2sc3c(SCC(=O)NCc4ccco4)ncnc3c2c2c1CCC2 | 70* | 59* | 0.3 | 0.4 | 0.13
Cc1cc(COc2ccccc2O)on1 | -9 | 3 | 1.1 | 1 | 0.43
Cc1ccccc1CSc1nc2c(c(=O)[nH]1)CCCC2 | 60* | 7 | 0.4 | 0.9 | /
CCCn1nc(Oc2nc(NCC)nc(NC(C)C)n2)ccc1=O | 5 | 20 | 0.9 | 0.8 | 0.88
Cc1ccc(NC(=O)CCC(=O)NNC(=O)c2ccco2)cc1C | -2 | 2 | 1 | 1 | -0.24
Cc1noc(C)c1CSc1nc2ccccc2c(=O)n1-c1ccccc1 | 84* | 37 | 0.2 | 0.6 | -2
O=C(CC(NS(=O)(=O)c1ccc(Cl)cc1)c1ccco1)NCc1cccnc1 (stereo not given) | 70* | 88* | 0.3 | 0.1 | -0.63
COC(=O)C(Cc1cnc[nH]1)NC(=O)C1CCC(=O)N1 (stereo not given) | 14 | -1 | 0.9 | 1 | -0.26
